Most compounds without a hit are left out; they make up all but 2.2% or so of the library.
IEC-6 tox – counter-screen for KLF5 inhibitors: cytotoxicity in IEC-6 cells; AID 1825; IEC-6 cytotoxicity, luminescence viability; inhibition, % at 5 µM; 290,000 compounds, 0.78% hits; in the data active = inhibition above about 22%;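 note: 0% = plate median of test compound wells and 100% = cytotoxic reference compound wells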
KLF5 inh – kruppel-like factor 5 inhibition | 290,000 compounds, 0.23% hits | AID 1700 | DLD-1 KLF5 promoter-luciferase reporter, luminescence | inhibition, % at 5 µM;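 active = inhibition above a per-plate limit of that plate's mean compound inhibition plus 3 SD, cut at about 60% in these data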;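 note: 0% = DMSO wells and 100% = LY294002 at 200 µM; higher means less KLF5 promoter-driven luciferase light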
Ba/F3 V617F tox – loss of viability in JAK2V617F-driven Ba/F3 cells; Ba/F3 EpoR-JAK2V617F viability, ATP luminescence; inhibition, % at 5.6 µM; 220,000 compounds, 1.1% hits;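 active = inhibition above the campaign mean plus 3 SD over all tested compounds, cut at about 24% in these data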;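 note: cytokine-independent growth of Ba/F3 cells driven by EpoR plus mutant JAK2; 0% = DMSO-treated cells and 100% = JAK inhibitor I control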
aSyn UTR inh – 5' untranslated region of α-synuclein, MLPCN primary screen; alpha-synuclein 5'UTR reporter, inhibitor activity; inhibition, % (tested at 7.5 µM); 300,000 compounds, 0.82% hits; AID 1813; in the data active = inhibition above about 60%;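 note: H4 neuroglioblastoma cells stably carrying SNCA 5'UTR luciferase fusion; 0% = DMSO wells and 100% = positive control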
APP transl inh – APP translation inhibition | SH-SY5Y APP 5'UTR-luciferase reporter, luminescence | inhibition, % at 2 µM | 190,000 compounds, 0.82% hits | AID 1285;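 active = inhibition above a set limit, derived from the sample mean plus 3 SD, cut at about 45% in these data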
BaF3 parental – counter-screen for JAK2V617F inhibitors: parental Ba/F3 viability inhibitors | 220,000 compounds, 1.1% hits | inhibition, % at 5.6 µM | CellTiter-Glo ATP luminescence;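 active = inhibition above a per-campaign cutoff, the mean inhibition of all tested compounds plus 3 SD, cut at about 27% in these data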;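 note: 0% = DMSO wells and 100% = JAK Inhibitor I control wells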
An asterisk follows results filed as active.

FC(F)(F)c1ccc2c(c1)n(Cc1ccccc1)c1[n+]2CCCCC1 was read as IEC-6 tox -3, KLF5 inh -9, Ba/F3 V617F tox 22, aSyn UTR inh 15, APP transl inh -5 and BaF3 parental 35*.
For COc1cc(-c2cc(=O)c3c(O)c(OC)c(OC)c(O)c3o2)ccc1O the results were IEC-6 tox -3, KLF5 inh 5, Ba/F3 V617F tox 1, aSyn UTR inh 87*, APP transl inh 12 and BaF3 parental -6.
`C(#Cc1ccccc1)C[N+]1(CC#Cc2cccc3ccccc23)CCOCC1` gave IEC-6 tox -4, KLF5 inh -7, Ba/F3 V617F tox 56*, APP transl inh -1 and BaF3 parental 50*.
For NC(=O)C1CCN(CC(O)COCc2ccccc2Cl)CC1 (configuration not stated) the results were IEC-6 tox -7, KLF5 inh -26 and aSyn UTR inh 9.
For CCN(CC)CCNc1cc(C)nc2c1C(=O)C(=O)C=C2N1CCCCC1 the results were IEC-6 tox 11, KLF5 inh -5, Ba/F3 V617F tox 7, aSyn UTR inh 81*, APP transl inh 67* and BaF3 parental -6.
Screening Cc1ccc(NC(=O)CSc2nnc(-c3ccco3)c(-c3ccco3)n2)cc1 returned IEC-6 tox -20, KLF5 inh -6, Ba/F3 V617F tox 1, aSyn UTR inh 22, APP transl inh 31 and BaF3 parental 1.
For COc1ccc(C(=O)Nn2c(SCC(=O)N3CCC(C)CC3)nc3ccccc3c2=O)cc1 the results were IEC-6 tox 14, KLF5 inh 14, Ba/F3 V617F tox 17, aSyn UTR inh 83*, APP transl inh -31 and BaF3 parental 18.
O=[N+]([O-])c1ccccc1C1Nc2cccc3cccc(c23)N1 was read as IEC-6 tox 11, KLF5 inh 10, Ba/F3 V617F tox 79*, aSyn UTR inh -27, APP transl inh 14 and BaF3 parental 100*.
Cc1ccc(Cn2c(O)c(N=NC(=S)Nc3ccccc3F)c3cc(S(=O)(=O)N4CCOCC4)ccc32)cc1 was read as IEC-6 tox 8, KLF5 inh 24, Ba/F3 V617F tox 2, aSyn UTR inh 66*, APP transl inh 50* and BaF3 parental 5.
Screening COc1cc(/C=C(\C#N)C(N)=O)ccc1OCc1c(C)no[n+]1[O-] returned IEC-6 tox -6, KLF5 inh -27, Ba/F3 V617F tox -5, aSyn UTR inh -12 and BaF3 parental 0.
Screening Cc1ccc(Cn2ccc(=O)c(OCc3ccccc3)c2C)cc1 returned IEC-6 tox 0, KLF5 inh -76, Ba/F3 V617F tox -5, aSyn UTR inh -110, APP transl inh -35 and BaF3 parental -2.
CC1CC(C)CN(S(=O)(=O)c2ccc(C(=O)N3CCOCC3)cc2)C1 (configuration not stated) was read as IEC-6 tox -4, KLF5 inh -31 and aSyn UTR inh -6.
For CC1C/C(=C/c2ccccn2)C(=O)/C(=C/c2ccccn2)C1 (configuration not stated) the results were IEC-6 tox 3, KLF5 inh -16, Ba/F3 V617F tox 52*, aSyn UTR inh 89*, APP transl inh 98* and BaF3 parental 73*.
COc1ccc(OC)c(C(=O)NC2CC(C)(C)Cc3c2cnn3-c2ccccc2)c1 (configuration not stated) was read as IEC-6 tox -4, KLF5 inh -8 and aSyn UTR inh 67*.
`Cn1c(=O)c(Cc2ccccc2)c(O)c2ccccc21` gave IEC-6 tox -2, KLF5 inh -57, Ba/F3 V617F tox -2, aSyn UTR inh 6, APP transl inh 44 and BaF3 parental 4.
OC(CNc1ccccc1)COc1ccc(OCC(O)CNc2ccccc2)cc1 (configuration not stated) was read as IEC-6 tox 16, KLF5 inh 13, Ba/F3 V617F tox 24*, aSyn UTR inh -3, APP transl inh -7 and BaF3 parental 34*.
`COc1ccc(-c2cc(C(=O)N3CCOCC3)no2)cc1` gave IEC-6 tox -1, KLF5 inh -31 and aSyn UTR inh 73*.
Nc1ccc(C(=O)N/N=C/c2cn(Cc3ccccc3F)c3ccccc23)cc1 was read as IEC-6 tox 12, KLF5 inh -21 and aSyn UTR inh 72*.
Screening O=C(NCCCN1CCOCC1)c1ccc(/C=C2\Oc3ccccc3N(Cc3ccccc3F)C2=O)cc1 returned IEC-6 tox -1, KLF5 inh -15 and aSyn UTR inh -40.
COc1ccc(NC(=O)C/C(C)=N/NC(=O)c2ccco2)c([N+](=O)[O-])c1 was read as IEC-6 tox 3, KLF5 inh -128 and aSyn UTR inh -55.
Screening Cc1csc(NC(=O)CCNS(=O)(=O)c2ccc3c(c2)c(=O)n(C)c(=O)n3C)n1 returned IEC-6 tox -7, KLF5 inh -16, Ba/F3 V617F tox -2, aSyn UTR inh 11, APP transl inh -14 and BaF3 parental 94*.
For Cc1ccc(Nc2nnc(C(C)(C)C)c(=O)n2N)cc1 the results were IEC-6 tox -8, KLF5 inh -10, Ba/F3 V617F tox -1, aSyn UTR inh 16, APP transl inh -12 and BaF3 parental 5.
Screening NC(=S)N=Nc1ccc(NN=C(N)N)cc1 returned IEC-6 tox -7, KLF5 inh -7 and aSyn UTR inh 68*.
Screening O=C(CSc1nnc(CNC(=O)c2ccccc2F)o1)NC1CCCCC1 returned IEC-6 tox -1, KLF5 inh -42 and aSyn UTR inh 24.
COc1ccc(OC)c(/C=N/NC(=O)CSc2cc(C)nc3c(OC)cccc23)c1 was read as IEC-6 tox 10, KLF5 inh -6, Ba/F3 V617F tox 0, aSyn UTR inh 22, APP transl inh -10 and BaF3 parental 4.
Cc1nc2ccccc2c(=O)n1/N=C/c1ccc([N+](=O)[O-])o1 was read as IEC-6 tox 0, KLF5 inh -8, Ba/F3 V617F tox 1, aSyn UTR inh -64 and BaF3 parental -5.
Cc1n(CC(=O)c2ccc(F)cc2)c2ccccc2[n+]1C was read as IEC-6 tox 5, KLF5 inh -19, Ba/F3 V617F tox 15, aSyn UTR inh 6, APP transl inh 6 and BaF3 parental 28*.
NS(=O)(=O)c1ccc(CCNC(=O)c2ccc(OCC3CCCO3)cc2)cc1 (configuration not stated) was read as IEC-6 tox 3, KLF5 inh -21 and aSyn UTR inh -7.
Screening O=[N+]([O-])c1ccc(Cl)cc1Sc1nc2ccccc2o1 returned IEC-6 tox 0, KLF5 inh -32, Ba/F3 V617F tox -4, aSyn UTR inh 69*, APP transl inh 14 and BaF3 parental -1.
`O=[N+]([O-])c1cccc(-c2c[n+]3c(n2-c2ccccc2)SCC3)c1` gave IEC-6 tox 0, KLF5 inh -18, Ba/F3 V617F tox 35*, APP transl inh 13 and BaF3 parental 65*.
For CC(C)C[C@H](N)c1nnc(S(=O)(=O)Cc2cccc(F)c2)o1 the results were IEC-6 tox -4, KLF5 inh -21, Ba/F3 V617F tox -3, aSyn UTR inh -25, APP transl inh -5 and BaF3 parental 1.
Screening Cc1cc(N2CCN(Cc3cn(C)nc3-c3ccccc3F)CC2)cc(C)n1 returned IEC-6 tox 28*, KLF5 inh 28, Ba/F3 V617F tox 15, aSyn UTR inh 91*, APP transl inh 81* and BaF3 parental 13.
For CC1(C)CC(N2CCN(c3ccccc3)CC2)=CC(=[N+]2CCCC2)C1 the results were IEC-6 tox 14, KLF5 inh -4, Ba/F3 V617F tox 85*, aSyn UTR inh -3, APP transl inh -9 and BaF3 parental 75*.
